Active and inactive are the calls of the source.
assay: basal CRE-LacZ reporter activity in PC12 – cell-based, unstimulated, primary screen (AID 1145); settings: no forskolin, luminescence, 4.5 h, higher = more signal, called active from +8 up or from −8 down

z-score, inactive:
O=C(NCC(O)CO)[C@@]1(CCS(=O)(=O)c2ccccc2)N=C(c2ccc(OCCCO)cc2)O[C@H]1c1ccccc1 (stereo not given in full) 0.675
COCCCNC(=O)[C@@H]1c2ccccc2C(=O)N(Cc2ccc(OC(F)(F)F)cc2)[C@H]1c1ccc(CO)cc1 0.674
Cc1ccc(F)cc1S(=O)(=O)N[C@H]1CCN(Cc2ccc(OC(C)C)cc2)C1 1.4
CC1CC/C=C\[C@H]2OC34C=CCN(c5ccc(Cl)cc5)C(=O)[C@H]3N(CCCCCCO)C(=O)[C@]4(C)C2C(=O)O1 (stereo not given in full) 1
O=C1C2C=CC(C(O)c3c(F)cccc3Cl)N(Nc3ccc([N+](=O)[O-])cc3)C2C(=O)N1c1ccccc1 (stereo not given) -0.0787
[N-]=[N+]=Nc1ccccc1[C@@H]1OC(c2ccc(OCCCO)cc2)=N[C@]1(CCS(=O)(=O)c1ccccc1)C(=O)NCC(O)CO (stereo not given in full) 0.0827
C=CC[C@@]1(C(=O)OC)N=C(c2ccc(OCCCO)cc2)O[C@@H]1c1ccccc1N=[N+]=[N-] 1.79
COC(=O)[C@@]1(Cc2ccc(OC)cc2)[C@H]2c3cc(C(=O)N4CCCC4)n(CCn4cc([N+](=O)[O-])nc4C)c3C[C@H]2CN1C(=O)c1ccccc1 0.779
CN1C(=O)C2C(C3CC3)C=C3CN(Cc4cccc(Cl)c4)[C@@H]([C@@H](O)Cc4ccccc4)C3C2C1=O (stereo not given in full) 5.58
COc1ccccc1CN1C(=O)c2ccccc2[C@](Cc2ccccc2I)(C(=O)NCC(C)C)[C@@H]1c1ccc(CO)cc1 0.0279

assay: forskolin-driven CRE-LacZ activity in PC12 – cell-based, CRE-LacZ reporter, forskolin-stimulated, primary screen (AID 1146); settings: luminescence, 4.5 h, higher = more signal, called active from +8 up or from −8 down;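 note: PC12 cells with 6xCRE LacZ reporter stimulated by forskolin 10 µM; beta-galactosidase reporter signal reflecting CREB driven transcription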

z-score, inactive:
CCOC(=O)C1=CC[C@@H](c2ccc(OC)cc2)N(S(=O)(=O)c2ccc(C)cc2)[C@H]1c1ccc(C)cc1 -0.24
CCOC(=O)C[C@H]1[C@H](OC(=O)Cc2ccc3c(c2)OCO3)[C@@H](NC(=O)c2ccc3ccccc3n2)c2cc(OCCCO)ccc2N1C(=O)Cc1ccc(OC)cc1 0.637
CC(C)(C)N1CC=CC23O[C@@H]4C=CCOC(=O)[C@@H]4[C@H]2C(=O)N(CCO)[C@@H]3C1=O (stereo not given in full) 1.07
CCOC(=O)C1=CC[C@@H](c2ccc(OC)cc2)N(S(=O)(=O)c2ccc(C)cc2)[C@H]1CC -0.0915
COc1ccc(NN2C(C(O)c3ccc(I)cc3)C=CC3C(=O)N(C4CCCCC4)C(=O)C32)cc1 (stereo not given) -0.469
C=CCOC(=O)[C@H]1[C@@H]2C(=O)O[C@@H](c3ccccc3)[C@@H](c3ccccc3)N2[C@@H](c2ccc(OCCOC(=O)[C@@H]3C[C@@H]4C(=O)N[C@@H](CCCC[N+](C)(C)C)C(=O)N4[C@@H]3c3ccc(O)cc3)cc2)[C@]12C(=O)Nc1ccc(I)cc12 1.07
Cc1ccc(S[C@]2(C(=O)NCc3ccccc3)CC(=O)N(Cc3ccccc3C(F)(F)F)[C@@H]2c2ccc(CO)cc2)cc1 -0.0177
CC(C)=CCCC(C)=CC(O)C1C=CC2C(=O)NC(=O)C2N1Nc1ccccn1 (stereo not given) -0.0179
O=C1O[C@H](c2ccccc2)[C@H](c2ccccc2)N2[C@H]1[C@@H](C(=O)O)[C@]1(C(=O)Nc3ccc(C#CCCO)cc31)[C@H]2c1ccc(OCCO)cc1 0.147
C=CCN1C(=O)[C@@]2(O[C@@H](CCn3cc([C@H](O)c4ccccc4)nn3)[C@H]([Si](C)(C)c3ccc(OC)cc3)[C@H]2C)c2cc(N3C(=O)c4cccc5cccc3c45)ccc21 -0.592
NC(=O)NCC#Cc1ccc2c(c1)[C@]1(C(=O)N2)[C@H](c2ccc(OCCO)cc2)N2[C@H](c3ccccc3)[C@H](c3ccccc3)OC(=O)[C@H]2[C@@H]1C(=O)O -0.719
CO[C@H]1O[C@H](CO)[C@@H](OC(=O)Nc2ccc3c(c2)OCO3)[C@H](OC(=O)Nc2ccccc2-c2ccccc2)[C@H]1OC(=O)Nc1ccccc1-c1ccccc1 -1.05
CC1CC/C=C\[C@H]2OC34C=CCN(c5ccc6ccccc6c5)C(=O)[C@H]3N(C(C)CO)C(=O)[C@@H]4C2C(=O)O1 (stereo not given in full) -0.0752
COC(=O)[C@@]1(Cc2ccc(OC)cc2)[C@H]2c3cc(C(=O)N4CCCC4)n(Cc4ccc(C(F)(F)F)nc4)c3C[C@H]2CN1C(=O)c1ccccc1 0.945
Cc1ccc(C(C)CC(O)C2C=CC3C(=O)N(C)C(=O)C3N2Nc2ccccc2)o1 (stereo not given) 0.471
C=CC[C@@]1(C(=O)N(C)C)N=C(c2ccc(OCCCO)cc2)O[C@@H]1c1ccccc1CN=[N+]=[N-] -0.357
COC(=O)[C@@]1(Cc2ccccc2)[C@H]2c3cc(C(=O)N4CCCC4)n(Cc4ccc(OC)c(OC)c4)c3C[C@H]2CN1C(=O)c1ccccc1 0.208
N#Cc1ccc(NN2C(C(O)C3CC=CCC3)C=CC3C(=O)N(c4ccccc4)C(=O)C32)cc1 (stereo not given) 0.516
C=C(C)[C@@H]1CC=C(C(O)C2C=CC3C(=O)N(c4ccccc4)C(=O)C3N2Nc2ccc([N+](=O)[O-])cc2)CC1 (stereo not given in full) -0.605
COc1ccc([Si](C)(C)[C@H]2[C@H](CCO)O[C@@]3(C(=O)N(Cc4cccc(N(C=O)c5ccccc5)c4)c4ccccc43)[C@@H]2C)cc1 -1.56
CCCCC(O)C1C=CC2C(=O)N(c3ccccc3)C(=O)C2N1Nc1ccc([N+](=O)[O-])cc1 (stereo not given) -0.176
COc1ccc([Si](C)(C)[C@@H]2[C@@H](CC(=O)N3CCC[C@H]3CO)O[C@]3(C(=O)N(Cc4ccc(N5CCOC5=O)cc4)c4ccccc43)[C@H]2C)cc1 -1.2
CC(C)NC(=O)[C@@H]1c2ccccc2C(=O)N(Cc2ccccc2C(F)(F)F)[C@H]1c1ccc(CO)cc1 1.71
CCCCCC1=C2CNC(Cc3ccccc3)(C(=O)OC)C=C2C(C)C1=O (stereo not given) 2.19
CN(C)c1ccc(C(O)C2C=CC3C(=O)N(Cc4ccccc4)C(=O)C3N2n2cnnc2)cc1 (stereo not given) -0.607
O=C(NCC(O)CO)[C@@]1(CCS(=O)(=O)c2ccccc2)N=C(c2ccc(OCCCO)cc2)O[C@H]1c1ccccc1 (stereo not given in full) -1.04
COCCCNC(=O)[C@@H]1c2ccccc2C(=O)N(Cc2ccc(OC(F)(F)F)cc2)[C@H]1c1ccc(CO)cc1 0.0988
Cc1ccc(F)cc1S(=O)(=O)N[C@H]1CCN(Cc2ccc(OC(C)C)cc2)C1 -0.592
CC1CC/C=C\[C@H]2OC34C=CCN(c5ccc(Cl)cc5)C(=O)[C@H]3N(CCCCCCO)C(=O)[C@]4(C)C2C(=O)O1 (stereo not given in full) -0.446
O=C1C2C=CC(C(O)c3c(F)cccc3Cl)N(Nc3ccc([N+](=O)[O-])cc3)C2C(=O)N1c1ccccc1 (stereo not given) 0.329
[N-]=[N+]=Nc1ccccc1[C@@H]1OC(c2ccc(OCCCO)cc2)=N[C@]1(CCS(=O)(=O)c1ccccc1)C(=O)NCC(O)CO (stereo not given in full) 0.0767
C=CC[C@@]1(C(=O)OC)N=C(c2ccc(OCCCO)cc2)O[C@@H]1c1ccccc1N=[N+]=[N-] -0.775
COC(=O)[C@@]1(Cc2ccc(OC)cc2)[C@H]2c3cc(C(=O)N4CCCC4)n(CCn4cc([N+](=O)[O-])nc4C)c3C[C@H]2CN1C(=O)c1ccccc1 0.861
CN1C(=O)C2C(C3CC3)C=C3CN(Cc4cccc(Cl)c4)[C@@H]([C@@H](O)Cc4ccccc4)C3C2C1=O (stereo not given in full) 0.349
COc1ccccc1CN1C(=O)c2ccccc2[C@](Cc2ccccc2I)(C(=O)NCC(C)C)[C@@H]1c1ccc(CO)cc1 -0.542

From PubChem BioAssay
